Records with an inconclusive call do not appear. Active and inactive are the calls of the source. Calls follow the shape of the dose curve; as a rule, active = well fitted curve in the direction sought with a large enough effect in the repeat runs; inconclusive = weak or mixed curves; inactive = no such curve, though single readings can be large; an effect the other way counts as inactive or inconclusive.
What was measured:
[1] = qHTS RealTime-Glo MT Cell Viability Assay in HepG2 cells - 40 hour (AID 1224870); also: nearly all actives have a fitted effect of over 50% in size; also: potency is read from the fitted curve at half-maximal effect
Procedure, shortened: (§1)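 HepG2 cells mixed with RealTime-Glo MT reagents (NanoLuc plus cell-permeant prosubstrate) were seeded at 600 cells/well, incubated 5 h at 37 C/5% CO2, then pinned with compounds in DMSO; nonlytic luminescence tracked viability during 40 h treatment.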

[2] = A CellTox Green Cytotoxicity Assay to monitor cytotoxicity in HEK293 cells - 40 hour (AID 1224871); also: nearly all actives have a fitted effect of over 45% in size
Procedure, shortened: (§2)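 Fluorescence intensity, read at 0, 8, 16, 24, 32 and 40 h of compound treatment, reflected dye binding to DNA of dead HEK293 cells; compounds (23 nL, DMSO) were added 5 h after plating cells with reagent.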

[3] = qHTS RealTime-Glo MT Cell Viability Assay in HEK293 cells - 16 hour (AID 1224872); also: top concentration of the series differs between compounds; nearly all actives have a fitted effect of over 50% in size
Procedure, shortened: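 Assay medium contained NanoLuc luciferase plus cell-permeant prosubstrate, added with HEK293 cells at 600 cells/well. After 5 h at 37 C/5% CO2 compounds were added; plates stayed at 37 C for 40 h with serial luminescence reads.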

[4] = qHTS RealTime-Glo MT Cell Viability Assay in HepG2 cells - 8 hour (AID 1224873); also: nearly all actives have a fitted effect of over 55% in size
Procedure, shortened: as §1

[5] = A CellTox Green Cytotoxicity Assay to monitor cytotoxicity in HEK293 cells - 24 hour (AID 1224875); also: series mostly up to about 77 µM; nearly all actives have a fitted effect of over 45% in size
Procedure, shortened: as §2

[6] = A CellTox Green Cytotoxicity Assay to monitor cytotoxicity in HepG2 cells - 16 hour (AID 1224876); also: nearly all actives have a fitted effect of over 45% in size
Procedure, shortened: (§3)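 Using 1536-well format, dye-containing HepG2 suspension was seeded, allowed 5 h at 37 C/5% CO2, dosed by pintool with compounds, positive and negative controls, and imaged for fluorescence across 40 h.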

[7] = qHTS RealTime-Glo MT Cell Viability Assay in HepG2 cells - 32 hour (AID 1224877); also: nearly all actives have a fitted effect of over 55% in size
Procedure, shortened: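 qHTS, HepG2, 600 cells/well, RealTime-Glo (NanoLuc + prosubstrate) added with cells; 5 h preincubation; DMSO compound addition; 37 C; luminescence at 0/8/16/24/32/40 h.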

[8] = A CellTox Green Cytotoxicity Assay to monitor cytotoxicity in HepG2 cells - 24 hour (AID 1224878); also: nearly all actives have a fitted effect of over 45% in size
Procedure, shortened: as §3

[9] = A CellTox Green Cytotoxicity Assay to monitor cytotoxicity in HepG2 cells - 40 hour (AID 1224879); also: nearly all actives have a fitted effect of over 40% in size
Procedure, shortened: as §3

[10] = qHTS RealTime-Glo MT Cell Viability Assay in HEK293 cells - 40 hour (AID 1224874); conditions: RealTime-Glo luminescence; max response: stronger effect = lower value; also: nearly all actives have a fitted effect of over 50% in size
Procedure, shortened: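 Viable HEK293 cells reduce a cell-permeant prosubstrate; the product diffuses out and is consumed by NanoLuc in the medium to give light. Compounds went in after a 5 h incubation and plates were read over the treatment course.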
% is scaled to controls: 0 for no effect and ±100 for the full control effect.

CC(C)CCCC(C)CCCC(C)CCCCC(C)CCCC(C)CCCC(C)C (stereo not drawn)
inactive: Potency [1] | Potency [2] | Potency [3] | outcome [4] | Potency [5] | Potency [6] | Potency [7] | Potency [8] | Potency [9]

CCN1CCN(c2cc3c(cc2F)c(=O)c(C(=O)O)cn3C2CC2)CC1
inactive: Potency [1] | Potency [2] | Potency [3] | max response [10] -0.866% | Potency [5] | Potency [6] | Potency [7] | Potency [8]

Cc1c(C)n(CCN(C)C)c2ccc(C(=O)OCCN(C)C)cc12
inactive: Potency [1] | Potency [2] | Potency [3] | outcome [4] | Potency [5] | Potency [6] | Potency [7] | Potency [8] | Potency [9]

N#CCc1ccccc1[N+](=O)[O-]
inactive: Potency [1] | Potency [2] | Potency [3] | outcome [4] | Potency [5] | Potency [7] | Potency [8] | Potency [9]

CCCCCCCCN(C)CCCCCCCC
inactive: Potency [1] | Potency [2] | Potency [3] | max response [10] 4.39% | Potency [5] | Potency [6] | Potency [7]

CC1CCN(CCCC(=O)c2ccc(F)cc2)CC1
inactive: Potency [1] | Potency [2] | Potency [3] | outcome [4] | Potency [5] | Potency [7] | Potency [8] | Potency [9]

CCCCCOC(=O)Nc1nc(=O)n([C@@H]2O[C@H](C)[C@@H](O)[C@H]2O)cc1F
inactive: Potency [1] | Potency [2] | outcome [4] | max response [10] 7% | Potency [5] | Potency [6] | Potency [7] | Potency [8] | Potency [9]

C[N+](C)(C)CC[N+]1(C)Cc2c(Cl)c(Cl)c(Cl)c(Cl)c2C1
active: Potency [1] 23.9 µM
inactive: Potency [2] | outcome [4] | max response [10] 7.36% | Potency [5] | Potency [6] | Potency [8] | Potency [9]

O=C(CCOCCOCCOCCOCCC(=O)Nc1c(I)cc(I)c(C(=O)O)c1I)Nc1c(I)cc(I)c(C(=O)O)c1I
inactive: Potency [1] | Potency [2] | Potency [3] | max response [10] -0.881% | Potency [5] | Potency [6] | Potency [7] | Potency [8] | Potency [9]

O=C(O)C(O)[C@H](O)[C@@H](O)[C@H](O)[C@H](O)CO (stereo partly drawn)
inactive: Potency [1] | Potency [2] | Potency [3] | Potency [5] | Potency [6] | Potency [7] | Potency [8]

Cc1ncc(CSSCc2cnc(C)c(O)c2CO)c(CO)c1O
inactive: Potency [1] | Potency [2] | outcome [4] | max response [10] 5.83% | Potency [5] | Potency [6] | Potency [7] | Potency [8] | Potency [9]

C=C(C)C1CC=C(C)C(O)C1 (stereo not drawn)
inactive: Potency [1] | Potency [2] | outcome [4] | max response [10] 9.55% | Potency [5] | Potency [6] | Potency [7] | Potency [8] | Potency [9]

Cn1ccc2cc3c(cc21)CCN3C(=O)Nc1cccnc1
inactive: activity change, negative = cytotoxic [1] -0.975% [at 15.8 µM] | cytotoxicity increase [2] -10.7% [at 15.8 µM] | viability change, negative = cytotoxic [4] -3.74% [at 15.8 µM] | max response [10] -5.83% | activity change [5] -2.97% [at 15.8 µM, stronger effect = higher value] | cytotoxicity increase [6] -8.93% [at 15.8 µM] | activity change, negative = cytotoxic [7] -1.69% [at 15.8 µM] | cytotoxicity [8] -8.65% [at 15.8 µM]

C=C(C)C(=O)OCCC(C)OC(=O)C(=C)C (stereo not drawn)
inactive: Potency [1] | Potency [2] | outcome [4] | max response [10] 8.52% | Potency [5] | Potency [6] | Potency [7] | Potency [8]

C=C(C)[C@H]1CC=C(C)CC1
inactive: Potency [1] | Potency [2] | outcome [4] | max response [10] 0.727% | Potency [5] | Potency [6] | Potency [7] | Potency [8] | Potency [9]

Nc1cc(N)cc(C(=O)O)c1
inactive: Potency [1] | Potency [2] | outcome [4] | max response [10] 8.18% | Potency [5] | Potency [6] | Potency [7] | Potency [8] | Potency [9]

CCc1cc(S(=O)(=O)O)c2cc(C(C)C)cccc1-2
inactive: Potency [1] | Potency [2] | outcome [4] | max response [10] 7.39% | Potency [5] | Potency [6] | Potency [7] | Potency [8] | Potency [9]

OC[C@H]1O[C@@H]2O[C@H]3[C@H](O)[C@@H](O)[C@@H](O[C@H]4[C@H](O)[C@@H](O)[C@@H](O[C@H]5[C@H](O)[C@@H](O)[C@@H](O[C@H]6[C@H](O)[C@@H](O)[C@@H](O[C@H]7[C@H](O)[C@@H](O)[C@@H](O[C@H]8[C@H](O)[C@@H](O)[C@@H](O[C@H]9[C@H](O)[C@@H](O)[C@@H](O[C@H]1[C@H](O)[C@H]2O)O[C@@H]9CO)O[C@@H]8CO)O[C@@H]7CO)O[C@@H]6CO)O[C@@H]5CO)O[C@@H]4CO)O[C@@H]3CO
inactive: Potency [1] | Potency [2] | outcome [4] | max response [10] 1.22% | Potency [5] | Potency [6] | Potency [7] | Potency [8] | Potency [9]

NC(N)=NS(=O)(=O)c1ccc(N)cc1
inactive: Potency [1] | Potency [2] | Potency [3] | max response [10] -4.08% | Potency [5] | Potency [6] | Potency [7] | Potency [8] | Potency [9]

Cc1cc(C)c(NC(=O)CN(CC(=O)O)CC(=O)O)c(C)c1Br
inactive: Potency [1] | Potency [2] | Potency [3] | max response [10] -1.32% | Potency [6] | Potency [7] | Potency [8] | Potency [9]

CCCCCCCCCCC1CO1 (stereo not drawn)
inactive: Potency [1] | Potency [2] | Potency [3] | max response [10] 6.25% | Potency [6] | Potency [7] | Potency [8] | Potency [9]

C#CC(O)C(CC)CCCC (stereo not drawn)
inactive: Potency [1] | Potency [2] | outcome [4] | max response [10] 11.7% | Potency [5] | Potency [6] | Potency [7] | Potency [8]

COC(=O)CCCC(=O)O
inactive: Potency [1] | Potency [2] | Potency [3] | Potency [5] | Potency [6] | Potency [7] | Potency [8]

CC(C)(C)CC(C)(C)N
inactive: Potency [1] | Potency [2] | Potency [3] | max response [10] 11.1% | Potency [5] | Potency [7] | Potency [8] | Potency [9]

CCC(C(=O)NC(N)=O)c1ccccc1 (stereo not drawn)
inactive: Potency [1] | Potency [2] | Potency [3] | max response [10] 5.63% | Potency [6] | Potency [7] | Potency [8] | Potency [9]

From PubChem BioAssay (Tox21)
